According to PubChem BioAssay AID1446 (The Scripps Research Institute Molecular Screening Center, 2008):
The campaign covered roughly 220,000 compounds. About 2,400 (1.1%) were called active. Only a selection was taken, and actives are over-represented in it overall. Unmarked numbers belong to inactive results.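 Rule for the calls: active = inhibition above the campaign mean plus 3 SD over all tested compounds (cut at about 24% in these data); inactive = the rest.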

test: reduced viability of JAK2V617F-dependent Ba/F3 cells, primary screen, JAK2V617F inhibitor project, cell-based, Ba/F3 EpoR-JAK2V617F, luminescence (AID 1446); conditions: ATP luminescence, at 5.6 µM, hits give high values;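 note: cytokine-independent growth of Ba/F3 cells driven by EpoR plus mutant JAK2; 0% = DMSO-treated cells and 100% = JAK inhibitor I control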

Row | SMILES | inhibition
1 | CC(=O)Nc1nc2ccccc2n1Cc1ccc(C)cc1 | -2.63%
2 | COC(=O)COc1cccc2c(=O)n(CC(=O)NCc3ccccc3)ccc12 | 58.8% (active)
3 | Cc1nc(N2CCC(C)CC2)c2c(C)c(C(=O)Nc3cc(F)ccc3C)sc2n1 | 2.17%
4 | CC(C)(C)c1ccc(C(=O)NCCn2c(N)c(C#N)c3nc4ccccc4nc32)cc1 | 1.57%
5 | Cc1c(Cl)c([N+](=O)[O-])nn1CCCC(=O)NC(C)c1ccccc1 (stereo unspecified) | 0.46%
6 | OCCN1CCN(C(=S)c2ccc(-c3ccccc3)cc2)CC1 | -5.03%
7 | CN(C)c1cc[n+](Cc2ccccc2)cc1 | 87.3% (active)
8 | O=S1(=O)CCC(NC(=S)SCc2ccccc2Br)C1 (stereo unspecified) | -4.11%
9 | COc1ccc(Cn2c(=O)cc(C)[nH]c2=S)cc1 | 2.03%
10 | COc1ccc(C(=O)C[n+]2ccc(C)cc2)cc1 | -3%
11 | O=C(NC(Nc1nc2ccc([N+](=O)[O-])cc2s1)(C(F)(F)F)C(F)(F)F)c1ccccc1 | 70.1% (active)
12 | Cc1ccc(OCC(=O)N/N=C\c2ccco2)c(C)c1 | -7.98%
13 | Cc1ccc(S(=O)(=O)N2CCOCC2)cc1C(=O)OC1CCCCC1=O (stereo unspecified) | 0.06%
14 | C/C(=N/NC(=O)CN1CCN(S(=O)(=O)c2ccc(Br)cc2)CC1)c1ccncc1 | -1.23%
15 | CC(C)c1nc2ccc(C(=O)O)cc2[nH]1 | -2.92%
16 | CCC1CCCCN1CCCNC(=O)Cn1nc(-c2ccccc2)ccc1=O (stereo unspecified) | -2.73%
17 | COc1ccc(NC(=O)Nc2ccc3nc(C)c(C)nc3c2)cc1 | -2.47%
18 | COc1ccc2nc(SCc3ccccc3)nc(C)c2c1 | 2.96%
19 | CCOC(=O)c1ccc(NC(=O)Cn2nnc(-c3ccc(C)cc3)n2)cc1 | -1.34%
20 | CC[C@H]1CN2CCc3cc(OC)c(OC)cc3[C@@H]2C[C@@H]1C[C@H]1NCCc2cc(OC)c(OC)cc21 | 101% (active)
21 | COc1ccc(C2CC(=O)Nc3cc(C)c(C)cc32)c(OC)c1OC (stereo unspecified) | 0.14%

Row | SMILES | inhibition
22 | CC(=O)NC(=S)Nc1ccc(NC(=S)NC(=O)c2ccc([N+](=O)[O-])cc2)cc1 | -4.8%
23 | CN(Cc1cccnc1)C(=O)c1cc(COc2ccc3ncccc3c2)on1 | 54.2% (active)
24 | COc1ccccc1N1CCN(Cc2ccc(OC)c3ccccc23)CC1 | 26.8% (active)
25 | O=C(c1ccc(=O)oc1)N1CCC(C(O)(c2ccccc2)c2ccccc2)CC1 | 2.85%
26 | CCCn1c(NC(=O)C23CC4CC(CC(O)(C4)C2)C3)nc2ccccc21 | 53% (active)
27 | COc1ccc2c(c1OC)C(=O)OC2Nc1nc(-c2ccccc2)cs1 (stereo unspecified) | 68.6% (active)
28 | COc1ccc([N+](=O)[O-])cc1NC(=O)COC(=O)/C=C/c1ccco1 | -0.59%
29 | Cc1ccc(-c2cnc(NC(=O)CCC(=O)N(C)Cc3ccccc3)n2C)cc1 | 40.1% (active)
30 | Cc1noc(C)c1C(=O)OCC(=O)/C=C1\N(C)c2ccccc2C1(C)C | 1.84%
31 | CC[n+]1c(C)n(-c2ccccc2)c2ccc(NC(C)=O)cc21 | 70.6% (active)
32 | COC(=O)COc1cccc2c(=O)n(CC(=O)NCCc3ccc(OC)c(OC)c3)ccc12 | -2.26%
33 | COc1ccc(CN(C)Cc2nc3cc(OC)c(OC)cc3c(=O)[nH]2)c(OC)c1 | 1.74%
34 | CCCCN1C(=O)/C(=C(/C#N)C(N)=O)c2ccccc21 | -3.07%
35 | CCCCC1S/C(=N/N=C/c2cccs2)NC1=O (stereo unspecified) | 1.12%
36 | CCOc1cccc(-c2nnc3sc(COc4ccc(OC)cc4)nn23)c1 | -2.87%
37 | Cc1ccc(Cl)cc1N1CCN(C(=O)c2cccc3c(=O)c(C)c(-c4ccccc4)oc23)CC1 | -6.79%
38 | CC1=NOC(=O)/C1=C\c1ccccc1 | -4.85%
39 | COc1ccc(NC(=S)Nc2ccccc2Cl)cn1 | 4%
40 | CC(NC(=O)C(=O)Nc1nccs1)c1ccccc1 (stereo unspecified) | -0.5%
41 | Cc1ccc(S(=O)(=O)Nc2ccc3ncccc3c2)cc1 | 32.3% (active)
42 | CN(Cc1nc2ccc(F)cc2[nH]1)Cc1nc(CC2CC2)no1 | -1.61%

Row | SMILES | inhibition
43 | Cc1cc(N2CCN(Cc3ccc4c(c3)OCO4)CC2)n2ncnc2n1 | 4.15%
44 | CON(C)S(=O)(=O)c1ccc2c(c1)NC(=O)C1CCCN21 (stereo unspecified) | 1.23%
45 | Cc1cc(C)c(NC(=S)N2CCCC2C(=O)O)c(C)c1 (stereo unspecified) | -0.43%
46 | Cc1oc2c(c1C(=O)N1CCOCC1)C(=O)c1ccccc1C2=O | 3.99%
47 | CCC(C)C(=O)Nc1cc([N+](=O)[O-])ccc1Cl (stereo unspecified) | -3.84%
48 | CCC1(C(=O)c2ccccc2)C(c2cccc([N+](=O)[O-])c2)C1(C(=O)OC)C(=O)OC (stereo unspecified) | -2.96%
49 | Cc1nc(/N=C(\N)NC(=O)NC2CCCCC2)nc2ccccc12 | 2.92%
50 | CN(NC(=O)c1ccccc1F)c1nc(C(F)(F)F)nc2ccccc12 | 73.2% (active)
51 | CCOC(=O)c1ccc(NC(=O)CSc2ncccn2)cc1 | -1.61%
52 | CCc1ccc(NC(=O)N2CCN(c3ccccc3)CC2)cc1 | 0.49%
53 | COc1cccc(-n2c(=O)c3c(C)c(C(=O)N(C)C)sc3n(CC(=O)NCCc3ccc(OC)c(OC)c3)c2=O)c1 | 3.31%
54 | O=[N+]([O-])c1ccc2nc(-c3ccccn3)[nH]c2c1 | 2.31%
55 | O=C(CN1CCN(S(=O)(=O)c2ccc(Br)cc2)CC1)Nc1ccccc1C(=O)c1ccccc1 | -3.02%
56 | Cc1ccc(CNC(=O)CCNC(=O)Cn2ccc3ccccc3c2=O)cc1 | 0.07%
57 | O=C(CCCn1c(=O)c2sccc2n(CC(=O)NCC2CCCO2)c1=O)NCc1ccco1 (stereo unspecified) | -0.32%
58 | Cc1cc2ccccn2c1C(=O)c1cccc(S(=O)(=O)N2CCOCC2)c1 | -0.04%
59 | CN(NC(=O)c1ccccc1)c1nc2ccccc2nc1C(F)(F)F | -2.71%
60 | C=CCNC(=O)CSc1nc2scc(-c3ccco3)c2c(=O)n1CC=C | -2.22%
61 | Cn1cc(/C=C/c2nc3ccccc3c(=O)n2-c2cccc([N+](=O)[O-])c2)c2ccccc21 | 0.27%
